# Data taken from ChEMBL document CHEMBL4513146, “CO-ADD screening of Karazin Kharkiv National University (Ukraine) compounds”.
# Entries with a potency or affinity are not part of this list.
# How the values were obtained:
# Klebsiella pneumoniae = details: Concentration 32 ug.mL-1;; ASSAY_TEST Inhibition of Bacterial Growth; detection method Absorption (OD600); MEDIA CAMHB; plate type 384well; NBS; CORNING #3640; time 18 hr
# Candida albicans = details: Concentration 32 ug.mL-1; ASSAY_TEST Inhibition of Fungal Growth; detection method Absorption (OD530)
# Cryptococcus neoformans = details: Concentration 32 ug.mL-1; ASSAY_TEST Inhibition of Fungal Growth; detection method Resazurin; Absorption (OD600-OD570); plate type 384well; NBS; CORNING #3640
Structure (SMILES),Inhibition (Klebsiella pneumoniae) [%],Inhibition (Candida albicans) [%],Inhibition (Cryptococcus neoformans) [%]
COC(=O)c1ccc(NC(=O)Cn2nc3c(Oc4ccccc4)nccn3c2=O)cc1,-0.72,3.86,-10.09
CC(C)c1nnc2c(SCC(=O)N3CCN(c4ccccc4F)CC3)nc3ccccc3n12,4.71,-5.14,-28.6
COc1ccc(OC)c(NC(=O)Cn2nc3c4cc(-c5ccc(Cl)cc5)nn4ccn3c2=O)c1,3.06,-0.3,-21.9
O=C(Cn1nc2c(N3CCSCC3)nc3ccccc3n2c1=O)Nc1ccc(Br)cc1,7.3,11.24,-9.72
Cn1c(=O)c2ccc(C(=O)NC3CCCCC3)cc2n2c(=O)n(CC#N)nc12,3.72,1.15,-18.77
CCOC(=O)c1ccc(NC(=O)Cn2nc3c(SCc4ccc(Cl)cc4)nccn3c2=O)cc1,1.65,7.78,-18.54
COc1cccc(CN(c2ccc(F)c(F)c2)S(=O)(=O)c2ccc3nnc(C)n3c2)c1,7.43,1.78,-8.55
Cc1cc(C)cc(N(Cc2cccc(F)c2)S(=O)(=O)c2cccn3c(C)nnc23)c1,2.61,2.81,-7.1
Cc1ccc(NC(=O)CSc2nc3ccccc3n3cnnc23)c(C)c1,0.98,26.16,-16.93
CC(=O)c1ccc(NC(=O)Cn2nc3ccc(-c4ccc(C)cc4)nn3c2=O)cc1,11.92,4.12,-11.07
O=C(Cn1nc2ccc(SCc3ccc(Cl)cc3)nn2c1=O)Nc1ccccc1,9.67,9.5,-21.41
CCc1nnc2c(S(=O)(=O)N(Cc3ccc(F)cc3)c3cccc(Cl)c3)cccn12,0.19,5.46,-7.67
O=C(Cn1nc2c(N3CCOCC3)nccn2c1=O)NCc1cccs1,15.07,2.44,-8.25
COc1cccc(Oc2nccn3c(=O)n(CC(=O)Nc4cccc(Br)c4)nc23)c1,6.87,0.25,-8.58
Cc1ccc(-c2ccc3nn(Cc4ccc(Cl)cc4)c(=O)n3n2)cc1C,5.62,5.2,-10.05
Cc1cccc(NC(=O)CSc2nnc3c4cc(-c5ccccc5)nn4ccn23)c1C,7.23,5.25,-12.53
CCc1ccc(N(Cc2ccc(F)cc2)S(=O)(=O)c2cccn3c(CC)nnc23)cc1,6.32,33.96,-7.64
Cc1ccccc1Cn1nc2c(=O)n(-c3cccc(Cl)c3C)ccn2c1=O,2.06,0.54,-12.78
O=c1c2nnc(SCc3ccccc3F)n2ccn1-c1ccc(F)cc1,-2.87,2.17,-5.92
Cc1cccc(Sc2nccn3c(=O)n(CC(=O)N4CCN(c5ccccc5)CC4)nc23)c1,4.67,0.98,-15.76
O=C(Cn1nc2c3c4c(sc3ncn2c1=O)CCCC4)NCc1ccccc1Cl,0.41,2.22,-5.52

Structure (SMILES),Inhibition (Klebsiella pneumoniae) [%],Inhibition (Candida albicans) [%],Inhibition (Cryptococcus neoformans) [%]
CC(C)CCn1c(=O)c2sccc2n2c(=O)n(CC(=O)N3CCC(Cc4ccccc4)CC3)nc12,-9.97,0.93,-41.06
CC(C)c1nnc2c(SCC(=O)Nc3ccccc3C(F)(F)F)nc3ccccc3n12,13.6,0.36,-15.63
COc1ccc(-c2cc3c4nn(CC(=O)Nc5cc(C)ccc5C)c(=O)n4ccn3n2)cc1,11.61,0.97,-22.77
Cc1ccc(-c2cc3c4nn(CC(=O)NCc5ccc(Cl)cc5)c(=O)n4ccn3n2)cc1C,7.6,2,-10.6
CCCc1ccc(S(=O)(=O)Nc2ccc3nncn3n2)cc1,8.2,1.65,-5.43
CCCCn1c(=O)c2sccc2n2c(=O)n(CC(=O)c3ccc(OC)c(OC)c3)nc12,19.59,-0.04,-27.81
COc1cc(NC(=O)Cn2nc3c(Sc4cccc(F)c4)nccn3c2=O)cc(OC)c1,4.9,1.46,-6.36
CCc1ccccc1Sc1nccn2c(=O)n(CC(=O)NCc3ccc(OC)cc3)nc12,1.83,2.04,-1.62
Cc1ccccc1Cn1nc2c(=O)n(-c3ccc(Br)cc3)ccn2c1=O,14.05,0.14,-2.03
CCOC(=O)c1cccc(NC(=O)CSc2nnc3ccc(C(=O)Nc4cccc(F)c4)cn23)c1,3.6,0.96,-5.2
CC1CCCN(c2nccn3c(=O)n(CC(=O)Nc4ccc(Br)cc4F)nc23)C1 (stereo not drawn),5.81,5.05,-8.97
CCOc1ccc(-n2ccn3c(SCC(=O)Nc4ccccc4C(F)(F)F)nnc3c2=O)cc1,17.14,2.4,-14.22
Cc1ccc(NC(=O)CSc2nc3ccccc3n3c(C(C)C)nnc23)cc1Cl,1.48,-0.39,-22.27
COc1cc(NC(=O)Cn2nc3c(Oc4ccccc4)nccn3c2=O)cc(OC)c1OC,10.24,3.29,-9.79
O=C(Cn1nc2ccc(Sc3cccc(F)c3)nn2c1=O)Nc1ccc2c(c1)OCCO2,12.38,-0.05,-8.22
COc1ccccc1-n1ccn2c(SCC#N)nnc2c1=O,22.72,4.95,-18.74
Cc1ccc(-c2cc3c4nn(CC(=O)Nc5cccc(Br)c5)c(=O)n4ccn3n2)cc1,10.81,6.28,-43.73
O=C(CSc1nc2ccccc2n2cnnc12)NCc1ccccc1Cl,2.85,0.3,-14.6
O=c1c2sccc2n2c(=O)n(Cc3ccccc3F)nc2n1Cc1cccs1,-1.85,38.88,-22.09
COc1cc(NC(=O)Cn2nc3ccc(SCc4ccc(Cl)cc4)nn3c2=O)cc(OC)c1,1.27,5.86,-31.85
COc1cccc(-n2ccn3c(SCC(=O)Nc4cccc(F)c4)nnc3c2=O)c1,0.65,10.45,-5.71

Structure (SMILES),Inhibition (Klebsiella pneumoniae) [%],Inhibition (Candida albicans) [%],Inhibition (Cryptococcus neoformans) [%]
O=c1c2nn(Cc3ccc(F)cc3)c(=O)n2ccn1-c1ccccc1,9.86,2.87,-6.47
CCOc1ccccc1NC(=O)Cn1nc2c(Oc3ccccc3)nccn2c1=O,5.91,2.77,-10.21
Cc1ccc(-n2ccn3c(=O)n(Cc4ccccc4F)nc3c2=O)cc1C,7.33,0.26,-12.8
Cc1c(Cl)cccc1-n1ccn2c(=S)[nH]nc2c1=O,8.12,2.5,-13.36
CCc1ccc(N(Cc2cccc(F)c2)S(=O)(=O)c2cccn3c(CC)nnc23)cc1,9.15,4.6,-6.35
CC1CCCN(c2nccn3c(=O)n(CC(=O)Nc4ccc(F)cc4F)nc23)C1 (stereo not drawn),-1.65,1.98,-8.2
Cc1cc2nn(CC(=O)Nc3ccccc3F)c(=O)n2c(Nc2ccc(F)c(C)c2)n1,9.21,7.27,-5.54
COc1ccc(CNC(=O)Cn2nc3c4cc(-c5ccc(C)c(C)c5)nn4ccn3c2=O)cc1,7.73,11.15,-12.47
COc1cccc(CN(c2cc(C)cc(C)c2)S(=O)(=O)c2cccn3c(C)nnc23)c1,-4.31,1.08,-6.64
Cc1ccc(-c2cc3c4nn(CC(=O)NCc5ccccc5Cl)c(=O)n4ccn3n2)cc1C,7.47,-1.05,-5.01
COC(=O)c1ccc(NC(=O)Cn2nc3nc(N4CCCCCC4)ccn3c2=O)cc1,12.29,5.24,-8.37
O=C(Cn1nc2c3cc(-c4ccc(F)cc4)nn3ccn2c1=O)N1CCN(c2ccccc2F)CC1,8.2,2.96,-19.92
CCC(C)NC(=O)Cn1nc2n(Cc3ccco3)c(=O)c3sccc3n2c1=O (stereo not drawn),10.15,-0.07,-9.56
O=C(Cn1nc2c3c4c(sc3ncn2c1=O)CCCC4)NCc1ccc(F)cc1,9.92,15.82,-14.13
CCc1ccccc1Sc1nccn2c(=O)n(CC(=O)Nc3ccc(OC)cc3)nc12,0.32,4.23,-13.58
O=C(NCc1ccccc1)c1ccc2nn(CC(=O)N3CCN(c4ccccc4)CC3)c(=O)n2c1,13.57,3.02,-23.82
CCCCOc1ccc(-c2cc3c4nnc(SCC(=O)Nc5cc(C)ccc5C)n4ccn3n2)cc1,-2.43,5.83,-10.24
Cc1cc(C)c(C(=O)CSc2nnc3c(=O)n(-c4ccc(F)cc4)ccn23)cc1C,7.49,4.64,-8.78
Cc1cc2nn(CC(=O)NC(C)C)c(=O)n2c(-c2ccc(C(F)(F)F)cc2)n1,3.27,1.65,-4.89
